The values below come from PubChem BioAssay (NCATS).

Results filed as inconclusive are left out. Values without a mark were called inactive. Active and inactive are the calls of the source. The call rests on the fitted dose curve; in most records, active means well fitted curve in the direction sought with a large enough effect; inconclusive means small, poorly fitted or top-dose-only effect, or another doubt; inactive means no such curve, though single readings can be large; an effect the other way counts as inactive or inconclusive.

The target in assay [1] is Rap guanine nucleotide exchange factor 3 (Homo sapiens) (UniProt O95398). In words: Confirmatory qHTS for antagonist of cAMP-regulated guanine nucleotide exchange factor 3 (EPAC1) (AID 1645880). Further: nearly all actives have a fitted effect of over 55% in size. Further: potency means the concentration at half of the fitted maximal effect.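 On activity, negative = inhibition: plate controls were DMSO only for no effect and full effect of the ATA control for full effect.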 The note with it: EPAC1 Rap1B-BODIPY-GDP exchange, fluorescence; activity, negative = inhibition: at 115 µM (top of the series). A digest of the protocol:
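Nucleotide exchange uses 100 nM EPAC1, 250 nM RAP1B-BODIPY-GDP and 50 uM GDP, with compounds in a concentration-titration series. After 5 min at room temperature, fluorescence (480 nm ex/540 nm em) is read every 5 min for 30 min. Data are normalized to control ATA and DMSO.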

Assay [2] has the same target. In words: Confirmatory qHTS for agonist of cAMP-regulated guanine nucleotide exchange factor 3 (EPAC1) (AID 1645881). Further: nearly all actives have a fitted effect of over 75% in size. Further: potency means the concentration at half of the fitted maximal effect.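 On activation: EPAC1 catalysed release of BODIPY-GDP from Rap1B seen as fluorescence loss; 100% = effect of cAMP agonist control.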
Assay [3] has as its target Rap guanine nucleotide exchange factor 4 (Homo sapiens) (UniProt Q8WZA2). The assay can be described thus: Confirmatory qHTS for agonist of cAMP-regulated guanine nucleotide exchange factor 4 (EPAC2) (AID 1645884).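 Further: nucleotide exchange releases bodipy-GDP from Rap1 and this lowers its fluorescence; on the % scale 0 is the no-effect control and ±100 the full control effect; nearly all actives have a fitted effect of over 65% in size.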
Assay [4] shares this target. The assay can be described thus: Confirmatory qHTS for antagonist of cAMP-regulated guanine nucleotide exchange factor 4 (EPAC2) (AID 1645885). Further: nearly all actives have a fitted effect of over 25% in size. Further: potency means the concentration at half of the fitted maximal effect. On activity change, negative = inhibition: on the % scale 0 is the no-effect control and ±100 the full control effect.
Assay [5] concerns the target Rap guanine nucleotide exchange factor 3 (Homo sapiens) (UniProt O95398). In words: Counterscreen qHTS for antagonist of cAMP-regulated guanine nucleotide exchange factor 3 (EPAC1) (AID 1645888).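 Further: fluorescence loss as bound BODIPY-GDP is released from Rap1B; % of control where 0% means no effect.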 The gist of the method: (§1)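 Measured: fluorescence of BODIPY-GDP bound to Rap1B, which falls as exchange proceeds. Conditions include 50 uM competing GDP, 5 and 30 min reads, and a later cAMP challenge for antagonist detection.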

Assay [6] has the same target. In words: Counterscreen qHTS for agonist of cAMP-regulated guanine nucleotide exchange factor 3 (EPAC1) (AID 1645889). Further: nearly all actives have a fitted effect of over 40% in size. Further: potency means the concentration at half of the fitted maximal effect. On activation: % of control where 0% means no effect. A digest of the protocol: as §1

Rap guanine nucleotide exchange factor 3 (Homo sapiens), sequence (O95398 whole entry, looked up): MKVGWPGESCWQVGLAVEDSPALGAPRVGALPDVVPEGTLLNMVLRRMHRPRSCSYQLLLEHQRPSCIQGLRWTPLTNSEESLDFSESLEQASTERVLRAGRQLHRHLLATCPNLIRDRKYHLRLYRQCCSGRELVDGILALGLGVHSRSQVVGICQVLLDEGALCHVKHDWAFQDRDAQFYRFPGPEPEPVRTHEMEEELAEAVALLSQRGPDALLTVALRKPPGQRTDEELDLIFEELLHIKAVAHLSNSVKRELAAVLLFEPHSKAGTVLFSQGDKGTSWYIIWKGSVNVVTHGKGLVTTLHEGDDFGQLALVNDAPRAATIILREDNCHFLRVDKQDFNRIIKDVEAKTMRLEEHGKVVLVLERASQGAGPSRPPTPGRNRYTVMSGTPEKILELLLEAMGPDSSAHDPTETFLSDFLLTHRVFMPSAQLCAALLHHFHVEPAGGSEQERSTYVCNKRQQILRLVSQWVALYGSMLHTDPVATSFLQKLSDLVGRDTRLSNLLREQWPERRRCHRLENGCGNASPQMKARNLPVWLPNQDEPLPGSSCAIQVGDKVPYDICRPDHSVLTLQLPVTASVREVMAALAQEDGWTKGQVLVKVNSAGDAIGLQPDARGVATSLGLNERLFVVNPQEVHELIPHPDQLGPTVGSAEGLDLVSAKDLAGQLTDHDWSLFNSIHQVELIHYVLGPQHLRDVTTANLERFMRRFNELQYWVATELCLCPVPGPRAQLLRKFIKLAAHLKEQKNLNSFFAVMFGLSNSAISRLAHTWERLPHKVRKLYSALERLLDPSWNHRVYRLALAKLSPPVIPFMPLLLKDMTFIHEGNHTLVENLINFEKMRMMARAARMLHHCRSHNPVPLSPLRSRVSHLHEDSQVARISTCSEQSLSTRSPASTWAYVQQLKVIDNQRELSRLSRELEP
Rap guanine nucleotide exchange factor 4 (Homo sapiens), sequence (Q8WZA2 whole entry, looked up): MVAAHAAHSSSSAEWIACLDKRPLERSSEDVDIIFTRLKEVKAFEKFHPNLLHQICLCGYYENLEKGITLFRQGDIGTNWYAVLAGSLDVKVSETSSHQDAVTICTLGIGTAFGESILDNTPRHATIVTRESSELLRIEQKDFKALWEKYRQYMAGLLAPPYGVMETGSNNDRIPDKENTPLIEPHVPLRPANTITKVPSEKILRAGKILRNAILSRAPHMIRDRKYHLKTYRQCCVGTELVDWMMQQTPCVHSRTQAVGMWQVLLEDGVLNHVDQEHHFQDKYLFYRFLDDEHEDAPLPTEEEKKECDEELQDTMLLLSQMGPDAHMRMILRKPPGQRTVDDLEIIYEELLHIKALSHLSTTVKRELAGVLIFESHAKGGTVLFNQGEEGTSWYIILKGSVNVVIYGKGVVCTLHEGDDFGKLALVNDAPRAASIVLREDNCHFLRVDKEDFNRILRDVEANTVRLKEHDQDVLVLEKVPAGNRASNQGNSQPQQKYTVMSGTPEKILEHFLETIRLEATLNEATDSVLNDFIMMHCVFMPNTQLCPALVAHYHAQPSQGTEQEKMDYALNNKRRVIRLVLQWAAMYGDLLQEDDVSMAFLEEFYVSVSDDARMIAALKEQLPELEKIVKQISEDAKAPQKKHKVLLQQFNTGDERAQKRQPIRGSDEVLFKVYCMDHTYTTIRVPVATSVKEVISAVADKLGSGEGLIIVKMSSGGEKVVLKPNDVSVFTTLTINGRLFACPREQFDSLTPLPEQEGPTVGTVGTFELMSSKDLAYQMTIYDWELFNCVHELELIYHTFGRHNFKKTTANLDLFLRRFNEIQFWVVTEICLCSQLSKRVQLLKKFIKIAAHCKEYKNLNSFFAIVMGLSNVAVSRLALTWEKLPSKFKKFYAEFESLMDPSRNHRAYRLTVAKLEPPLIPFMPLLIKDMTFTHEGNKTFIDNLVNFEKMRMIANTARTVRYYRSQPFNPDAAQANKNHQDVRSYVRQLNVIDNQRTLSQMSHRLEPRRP

As for `O=C(CSC1=NCCS1)N1N=C(c2cccs2)CC1c1ccc(F)cc1` (stereo unspecified), the Potency entry in assay [1], in assay [2] and in assay [4] was “inactive” in each case. Moreover, the activation in assay [3] was 6.13% [at 17.1 µM, percent relative to cAMP agonist control]; in assay [6] it was 21.2% [at 30.8 µM]. Moreover, in assay [5], the activity change, negative = inhibition is 4.6% [at 30.8 µM].

As for `Cc1ccc(S(=O)(=O)Nc2ccc3cc([N+](=O)[O-])ccc3c2[N+](=O)[O-])cc1`, in assay [1], the Potency is 21.3 µM (active). Also, the Potency entry in assay [2], in assay [3], in assay [4], in assay [5] and in assay [6] was “inactive” throughout.

As for `CC1CCc2c(sc3nc(SCC(=O)O)n(-c4ccccc4)c(=O)c23)C1` (stereo unspecified), the Potency result in assay [1], in assay [2] and in assay [4] was “inactive” throughout. Further, the activation in assay [3] is -2.98% [at 17.1 µM, percent relative to cAMP agonist control]; in assay [6], 5.5% [at 30.8 µM]. The activity change, negative = inhibition in assay [5] is -13.5% [at 30.8 µM].

As for `O=C1CCc2cc(NS(=O)(=O)c3ccc([N+](=O)[O-])cc3)cc3c2N1CC3`, the Potency result in assay [1], in assay [2], in assay [3], in assay [4], in assay [5] and in assay [6] was “inactive” each time.

Consider `COc1cc(NC(=O)C2CCCCC2)c(OC)cc1NC(=O)CN1CCCCC1`, for which the Potency result in assay [1], in assay [2] and in assay [4] was “inactive” in each case. For the same compound, the activation was 4.14% [at 17.1 µM, percent relative to cAMP agonist control] in assay [3] and 11.1% [at 30.8 µM] in assay [6]. The activity change, negative = inhibition in assay [5] was -6.17% [at 30.8 µM].

`O=S(=O)(N/N=C/c1cccnc1)c1ccc(Cl)c(Cl)c1`: the Potency result in assay [1], in assay [2] and in assay [4] was “inactive” throughout. Besides, the activation is 4.19% [at 17.1 µM, percent relative to cAMP agonist control] in assay [3] and 6.45% [at 30.8 µM] in assay [6]. The activity change, negative = inhibition in assay [5] was -14.7% [at 30.8 µM].

`Fc1ccc(-c2ccc3nccn3c2)cc1Cl`: the Potency result in assay [1], in assay [2] and in assay [4] was “inactive” throughout. Moreover, the activation is 2.32% [at 17.1 µM, percent relative to cAMP agonist control] in assay [3] and 10.1% [at 30.8 µM] in assay [6]. Besides, in assay [5], the activity change, negative = inhibition is -1.11% [at 30.8 µM].

Regarding `Cc1cccc(NC(=O)c2cc(S(=O)(=O)N(C)c3ccc(F)cc3)ccc2Cl)n1`, the Potency result in assay [1], in assay [2], in assay [3], in assay [4], in assay [5] and in assay [6] was “inactive” throughout.

For `CC(OC(=O)/C(C#N)=C/c1ccc(N(C)C)cc1)C(=O)N(C)c1ccccc1` (stereo unspecified), the Potency result in assay [1] and in assay [4] was “inactive” throughout. For the same compound, the Potency in assay [2] was 50.1 µM (active). In addition, the activation in assay [3] is 3.03% [at 17.1 µM, percent relative to cAMP agonist control]; in assay [6], 20.3% [at 30.8 µM]. Besides, the activity change, negative = inhibition in assay [5] was -2.82% [at 30.8 µM].

In the case of `O=C(C1=C(O)C(=O)N(c2nc3ccc(Cl)cc3s2)C1c1ccco1)c1ccco1` (stereo unspecified), the Potency in assay [1] is 16.9 µM (active). Besides, the Potency entry in assay [2], in assay [3], in assay [4], in assay [5] and in assay [6] was “inactive” in each case.

Consider `CCC(COC)Oc1cc(NCc2ccccc2)c2ncn(C(C)C)c2c1` (stereo unspecified), for which the Potency entry in assay [1], in assay [2], in assay [3], in assay [4] and in assay [5] was “inactive” in each case. Further, the Potency in assay [6] is 7.94 µM (active).

`Cc1ccc(OCCn2c(=O)n(C)c3ccccc32)cc1`: the Potency result in assay [1], in assay [2], in assay [3], in assay [5] and in assay [6] was “inactive” throughout. In assay [4], the Potency was 67.5 µM (active).

In the case of `CCOc1cc(/C=C2\SC(=S)N(NS(=O)(=O)c3ccc(C)cc3)C2=O)ccc1O`, the Potency in assay [1] was 19 µM (active). Also, the Potency result in assay [2], in assay [3], in assay [4], in assay [5] and in assay [6] was “inactive” in each case.

For `O=C(COc1ccccc1[N+](=O)[O-])Nc1cccc(C(=O)Nc2ccccc2C(=O)O)c1`, in assay [1], the Potency is 23.9 µM (active). Besides, the Potency entry in assay [2], in assay [3], in assay [4], in assay [5] and in assay [6] was “inactive” each time.

Regarding `COc1cccc(-n2ccn(CC(=O)NCc3ccc(C)cc3)c(=O)c2=O)c1`, the Potency entry in assay [1], in assay [2], in assay [3], in assay [4], in assay [5] and in assay [6] was “inactive” in each case.

For the compound `O=C(c1cc(-c2ccc(Cl)cc2)nc2ccccc12)N1CCC1`, the Potency entry in assay [1], in assay [2], in assay [3], in assay [4], in assay [5] and in assay [6] was “inactive” in each case.

For `CCC(C)(C)NC(=O)C(c1ccccn1)N(C(=O)c1csnn1)C1CCCCC1` (stereo unspecified), the Potency result in assay [1], in assay [2], in assay [3], in assay [4], in assay [5] and in assay [6] was “inactive” each time.

Turning to `COc1ccc(OC)c(NS(=O)(=O)c2cc3c4c(c2)CCN4C(=O)CC3)c1`, the Potency entry in assay [1], in assay [2], in assay [3], in assay [4], in assay [5] and in assay [6] was “inactive” throughout.

Turning to `O=C(c1ccco1)N(CCC(c1ccccc1)c1ccco1)Cc1ccccc1` (stereo unspecified), in assay [1], the Potency was 44.7 µM (active). In addition, the Potency result in assay [2] and in assay [4] was “inactive” in each case. Besides, the activation was 1.75% [at 17.1 µM, percent relative to cAMP agonist control] in assay [3] and 15.8% [at 30.8 µM] in assay [6]. For the same compound, the activity change, negative = inhibition in assay [5] is -8.3% [at 30.8 µM].

On to `O=C(O)C(c1ccccc1)N1C(=O)/C(=C/c2cccs2)SC1=S` (stereo unspecified), for which the Potency in assay [1] was 39.8 µM (active). Also, the Potency result in assay [2] and in assay [4] was “inactive” each time. The activation in assay [3] is 2.04% [at 17.1 µM, percent relative to cAMP agonist control]; in assay [6], 6.75% [at 30.8 µM]. Moreover, in assay [5], the activity change, negative = inhibition was -23.4% [at 30.8 µM].

For `N#C/C(=C/c1ccc(O)c(O)c1)C(=O)NCc1ccc(Cl)cc1`, the Potency in assay [1] was 12.6 µM (active). Further, the Potency result in assay [2] and in assay [4] was “inactive” throughout. Moreover, the activation was 6.16% [at 17.1 µM, percent relative to cAMP agonist control] in assay [3] and 19.6% [at 30.8 µM] in assay [6]. For the same compound, the activity change, negative = inhibition in assay [5] was -1.17% [at 30.8 µM].
